# Out of some 66,000 compounds screened, about 960 (1.5%) showed an effect of 50% or more. This excerpt belongs to a sample that is enriched for strong results.
# System: Trypanosoma brucei
# Assay: Trypanosoma brucei 72 hour study
# Format: functional, organism-based
# Parameters: scale not given: in the data most compounds retested in dose-response had high values
smiles,measurement,setting,value
O=C(O)C(F)(F)F.c1csc(CN2C[C@H](OCC3CC3)[C@H]3COC[C@H]32)n1,Percent Effect,"30.3 µM, […]",-56.8%
Cc1cc(C)n(C2CN(CC(O)c3cc(F)ccc3F)C2)n1 (stereo unspecified),Percent Effect,"30.3 µM, […]",7.425%
same,Percent Effect,"10 mM, 10 mM as filed; unlikely as a test dose",-39.98%
CCN1C(=O)CCC12CCCN(Cc1ccc(F)cc1)CC2.O=C(O)C(F)(F)F (stereo unspecified),Percent Effect,"30.3 µM, […]",-27.1%
C[C@@H]1CN(C(=O)c2ccsc2)C[C@]12CCN(c1ccsc1)C2=O,Percent Effect,"30 µM, 30.03 µM",49.54%
C[C@@H]1CN(C(=O)NC2CC2)C[C@]12CCN(c1ccsc1)C2=O,Percent Effect,"30 µM, 30.03 µM",50.13%
C[C@H]1CN(C(=O)N(C)C)C[C@@]12CCN(c1ccsc1)C2=O,Percent Effect,"30.3 µM, […]",-235.1%
Cc1ccnn1CCC(=O)N1CCCC1c1cc2cccnc2[nH]1.Cl (stereo unspecified),Percent Effect,"30.3 µM, […]",-12.68%
Cc1cccc(CN2C[C@@H]3COC[C@]3(CNC(=O)c3ccno3)C2)n1.O=C(O)C(F)(F)F.O=C(O)C(F)(F)F,Percent Effect,"30 µM, 30.03 µM",26.49%
Cc1nc(N2CCCC2)ncc1-c1cc(O)nc(N2CCCCC2)n1,Percent Effect,"30.3 µM, […]",-25.67%
Cc1nc(N2CCCC2)ncc1-c1cc(O)nc(N2CCCC2)n1,Percent Effect,"30 µM, 30.03 µM",64.4%
Cc1nc(N2CCCCC2)ncc1-c1cc(O)nc(N2CCCCC2)n1,Percent Effect,"30.3 µM, […]",-25.73%
CCOCC1CN(C(=O)c2cnccn2)Cc2cnn(CC3CC3)c21.O=C(O)C(F)(F)F (stereo unspecified),Percent Effect,"30 µM, 30.03 µM",61.22%
CCOCC1CN(S(=O)(=O)N(C)C)Cc2cnn(C)c21.O=C(O)C(F)(F)F (stereo unspecified),Percent Effect,"30 µM, 30.03 µM",56.34%
CCOCC1CN(S(=O)(=O)N(C)C)Cc2cnn(CC)c21.O=C(O)C(F)(F)F (stereo unspecified),Percent Effect,"30 µM, 30.03 µM",-21.09%
CCOCC1CN(S(=O)(=O)N(C)C)Cc2cnn(CC3CC3)c21.O=C(O)C(F)(F)F (stereo unspecified),Percent Effect,"30 µM, 30.03 µM",-18.48%
CCOCC1CN(C(=O)c2cccn2C)Cc2cnn(CC3CC3)c21.O=C(O)C(F)(F)F (stereo unspecified),Percent Effect,"30 µM, 30.03 µM",19.58%
CCOCC1CN(C(=O)c2cscn2)Cc2cnn(CC3CC3)c21 (stereo unspecified),Percent Effect,"30 µM, 30.03 µM",-19.67%
O=C(CC1CC1)N1CCN(Cc2cccnc2)c2ncccc2C1.O=C(O)C(F)(F)F.O=C(O)C(F)(F)F,Percent Effect,"30.3 µM, […]",-18.28%
C1CCC(CN2Cc3nnn(CC4CC4)c3C(COCC3CC3)C2)C1.O=C(O)C(F)(F)F (stereo unspecified),Percent Effect,"30.3 µM, […]",-7.314%
CCCS(=O)(=O)N1C[C@H]2C[C@H](C(=O)N3CCN(C)CC3)[C@@H](C1)O2.O=C(O)C(F)(F)F,Percent Effect,"30.3 µM, […]",2.556%
Cn1ccc(C(=O)NC2CCC23CCN(Cc2cnn(C)c2)CC3)c1.O=C(O)C(F)(F)F (stereo unspecified),Percent Effect,"30 µM, 30.03 µM",-26.08%
O=C(Nc1cccnc1)N(Cc1ccccc1)C1CC1,Percent Effect,"30 µM, 30.03 µM",60.16%
O=C(c1cccnc1)N(Cc1ccncc1)C1CC1,Percent Effect,"30 µM, 30.03 µM",-21.55%
CC(C)CN(C(=O)Nc1cccnc1)C1CC1,Percent Effect,"30 µM, 30.03 µM",-2.145%
COc1ccc(CNC2CCN(CCc3ccncc3)CC2)cc1O,Percent Effect,"30 µM, 30.03 µM",21.52%
Fc1ccc(CNC2CCN(CCc3ccncc3)CC2)cc1F,Percent Effect,"30 µM, 30.03 µM",6.927%
Cc1ccc(CNC2CCN(CCc3ccncc3)CC2)cc1C,Percent Effect,"30 µM, 30.03 µM",51.93%
O=C(O)C(F)(F)F.O=C1CCCN1Cc1nnc2n1CCCN(Cc1ccco1)C2,Percent Effect,"30.3 µM, […]",-37.98%
CC(C)(C)CC(=O)NCCn1nc(C2CCNC2)c2cccnc21.Cl (stereo unspecified),Percent Effect,"30.3 µM, […]",-18.41%
COCc1noc(Cn2c(=O)[nH]c3ccccc32)n1,Percent Effect,"30 µM, 30.03 µM",-41.22%
CCN1CCOCC12CCN(C(=O)Cc1ccccc1)CC2.O=C(O)C(F)(F)F,Percent Effect,"30 µM, 30.03 µM",60.57%
O=C(Cc1ccccc1)N1CCC2(CC1)COCCN2CC1CC1.O=C(O)C(F)(F)F,Percent Effect,"30 µM, 30.03 µM",11.75%
CCN1CCOCC12CCN(C(=O)Cc1cccs1)CC2.O=C(O)C(F)(F)F,Percent Effect,"30.3 µM, […]",-18.12%
Cn1cc(CN2CCCC(CCc3ccccc3C(F)(F)F)C2)cn1 (stereo unspecified),Percent Effect,"30 µM, 30.03 µM",-18.52%
COc1cccc(Nc2nc(C3CCCNC3)c3sc(C)c(C)n23)c1.Cl (stereo unspecified),Percent Effect,"30.3 µM, […]",2.239%
COCCN1CCC2(CCCN(Cc3ccoc3)C2)C1=O.O=C(O)C(F)(F)F (stereo unspecified),Percent Effect,"30.3 µM, […]",-22.78%
CCCn1cc(-c2cc(-c3cnc(OC)nc3)c(C#N)c(N)n2)c(C)n1,Percent Effect,"30 µM, 30.03 µM",73.84%
CNC(=O)CN1CCCC(Cc2ccccc2OC)C1 (stereo unspecified),Percent Effect,"30.3 µM, […]",99.76%
CN1CCC(NC(=O)Cc2csc(C(C)(C)C)n2)CC1,Percent Effect,"30.3 µM, […]",4.768%
CN1CCC(CCc2ccnc(NC(=O)c3ccccn3)c2)CC1,Percent Effect,"30.3 µM, […]",24.76%
Cc1cc(F)c(S(=O)(=O)NCC(C)(C)N)cc1F.Cl,Percent Effect,"30 µM, 30.03 µM",-16.06%
CSCc1cc(F)ccc1CNC(=O)N1CCC(CO)CC1,Percent Effect,"30 µM, 30.03 µM",-59.11%
Cn1ccnc1C(=O)N[C@@H]1CN(CC2CCOCC2)[C@@H]2CCCO[C@@H]21.O=C(O)C(F)(F)F,Percent Effect,"30.3 µM, […]",-79.05%
CNC(=O)c1ccc(C2CCCN(C(=O)c3sc(C)nc3C)C2)nc1 (stereo unspecified),Percent Effect,"30.3 µM, […]",-1.908%
Nc1ncc(-c2ccc(C(F)(F)F)cc2)c(C2CCCNC2)n1 (stereo unspecified),Percent Effect,"30.3 µM, […]",90.9%

# Reference: ChEMBL document CHEMBL3988442, “University of Dundee, Small-Polar-MMV Screening Library” (2021)
